Data taken from PubChem BioAssay (Tox21).
Where “and” joins values, the source holds several entries; their conditions need not be identical. Equal values may be shown once. Records with an inconclusive call do not appear. A call without a number means that no potency is given here. Calls of active or inactive are those of the source. Unless noted, calls follow the shape of the dose curve; as a rule, active = well fitted curve in the direction sought with a large enough effect in the repeat runs; inconclusive = weak or mixed curves; inactive = no such curve, though single readings can be large; an effect the other way counts as inactive or inconclusive.

Assays:
[1] = qHTS assay for small molecule agonists of the p53 signaling pathway (AID 651631; calls by dose curve; also: nearly all actives have a fitted effect of over 15% in size; also: potency is read from the fitted curve at half-maximal effect)
Method in brief: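 HCT-116 cells carrying a beta-lactamase reporter under p53 response elements were dosed with compound for 16 h at 37 °C. LiveBLAzer B/G FRET substrate was then added for 2 h at room temperature, and fluorescence intensity was read to detect pathway agonism.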

[2] = qHTS assay for small molecules that induce genotoxicity in human embryonic kidney cells expressing luciferase-tagged ATAD5 (AID 651632); also: nearly all actives have a fitted effect of over 15% in size
Method in brief: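 Concentration-response screen for ATAD5 upregulation in HEK293T luciferase reporter cells; 16 hr treatment at 37C, then luminescence after 30 min with Amplite at room temperature.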

[3] = qHTS assay for small molecules that induce genotoxicity in human embryonic kidney cells expressing luciferase-tagged ATAD5 - cell viability (AID 651634; calls by dose curve; also: nearly all actives have a fitted effect of over 25% in size; also: potency is read from the fitted curve at half-maximal effect)
Method in brief: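 15.5 hr compound or vehicle exposure of HEK293T cells expressing luciferase-tagged ATAD5 at 37C; live-cell protease activity is read by fluorescence after 30 min of CellTiter-Fluor.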

[4] = qHTS assay for small molecule disruptors of the mitochondrial membrane potential - cell viability (AID 720634; calls by dose curve; also: nearly all actives have a fitted effect of over 20% in size; also: potency is read from the fitted curve at half-maximal effect)
Method in brief: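 In this qHTS format, HepG2 cells plated overnight were pinned with compound, incubated 1 hr, and assayed for ATP luminescence with CellTiter-Glo after m-MPI dye addition.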

[5] = qHTS assay for small molecule disruptors of the mitochondrial membrane potential (AID 720635); also: potency is read from the fitted curve at half-maximal effect
Method in brief: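 HepG2 cells (2,000/well) attached overnight at 37C, then took compound for 1 hr at 37C, 5% CO2. Mito-MPS dye was added for 30 min; fluorescence was read at 490/535 nm (monomers) and 540/590 nm (aggregates).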

[6] = qHTS assay to test for compound auto fluorescence at 590 nm (red) in HepG2 cells (AID 720674)
Method in brief: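 Intrinsic compound fluorescence in the red window (Ex/Em 540/590 nm) is measured in attached HepG2 cells exposed for 1 hr, DMSO vehicle as baseline, benchmarked to Rose Bengal sodium.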

[7] = qHTS assay to test for compound auto fluorescence at 535 nm (green) in HepG2 cells (AID 720675)
[8] = qHTS assay to test for compound auto fluorescence at 460 nm (blue) in HEK293 cells (AID 720678); also: potency is read from the fitted curve at half-maximal effect
Method in brief: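 Intrinsic compound fluorescence is recorded in live HEK293 cultures after overnight incubation at 37C, 5% CO2, using excitation 405 nm and emission 460 nm. Values are referenced to triamterene.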

[9] = qHTS assay to test for compound auto fluorescence at 535 nm (green) in HEK293 cells (AID 720680)
[10] = qHTS assay to test for compound auto fluorescence at 460 nm (blue) in HEK293 cell free culture (AID 720681); also: potency is read from the fitted curve at half-maximal effect
Method in brief: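 Test compounds were pinned into cell-free culture medium (DMEM with 10% FBS) and fluorescence was read directly at Ex/Em 405/460 nm. Signals were expressed as fluorescence equivalents of triamterene, with DMSO vehicle as control.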

[11] = qHTS assay to test for compound auto fluorescence at 535 nm (green) in HEK293 cell free culture (AID 720682)
Method in brief: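 Green-label autofluorescence (485 nm excitation, 535 nm emission) measured on compound added to cell-free culture medium (DMEM, 10% FBS). Output is expressed relative to fluorescein.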

[12] = qHTS assay to test for compound auto fluorescence at 590 nm (red) in HEK293 cell free culture (AID 720683)
Method in brief: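 Tox21 10K library compounds were pinned into cell-free DMEM with 10% FBS and fluorescence was read at excitation 540 nm. Activity is expressed as Rose Bengal sodium equivalency.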

[13] = qHTS assay to test for compound auto fluorescence at 590 nm (red) in HepG2 cell free culture (AID 720684)
Method in brief: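 Ex 540 / Em 590 nm read of compound in cell-free MEM (10% FBS). Rose Bengal sodium reference.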

[14] = qHTS assay to test for compound auto fluorescence at 460 nm (blue) in HepG2 cell free culture (AID 720685); also: potency is read from the fitted curve at half-maximal effect
Method in brief: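 Cell-free plates of MEM plus 10% FBS received 23 nL compound or DMSO vehicle; blue-channel (405/460 nm) intensity scored against triamterene as reference fluorophore.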

[15] = qHTS assay to test for compound auto fluorescence at 535 nm (green) in HepG2 cell free culture (AID 720686)
[16] = qHTS assay to test for compound auto fluorescence at 460 nm (blue) in HepG2 cells (AID 720687)
Method in brief: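 Cells (2,000/well in MEM with 10% FBS) attached overnight at 37 C, then were exposed to compound or DMSO for 1 hr at 37 C, 5% CO2. Fluorescence read at Ex/Em 405/460 nm, expressed as triamterene-equivalent signal.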

[17] = biological target: Glucocorticoid receptor (Homo sapiens) (UniProt P04150); test: qHTS assay to identify small molecule agonists of the glucocorticoid receptor (GR) signaling pathway (AID 720691; active = well fitted activation curve with a large enough effect in the signal ratio in the repeat runs, not every such curve was filed as active; the % refers to the signal ratio); conditions: GR-bla HeLa, beta-lactamase reporter ratio, 18 h; activation: at 62.4 µM (top of the series) unless noted
Chain of Glucocorticoid receptor (Homo sapiens) (P04150 whole entry, looked up): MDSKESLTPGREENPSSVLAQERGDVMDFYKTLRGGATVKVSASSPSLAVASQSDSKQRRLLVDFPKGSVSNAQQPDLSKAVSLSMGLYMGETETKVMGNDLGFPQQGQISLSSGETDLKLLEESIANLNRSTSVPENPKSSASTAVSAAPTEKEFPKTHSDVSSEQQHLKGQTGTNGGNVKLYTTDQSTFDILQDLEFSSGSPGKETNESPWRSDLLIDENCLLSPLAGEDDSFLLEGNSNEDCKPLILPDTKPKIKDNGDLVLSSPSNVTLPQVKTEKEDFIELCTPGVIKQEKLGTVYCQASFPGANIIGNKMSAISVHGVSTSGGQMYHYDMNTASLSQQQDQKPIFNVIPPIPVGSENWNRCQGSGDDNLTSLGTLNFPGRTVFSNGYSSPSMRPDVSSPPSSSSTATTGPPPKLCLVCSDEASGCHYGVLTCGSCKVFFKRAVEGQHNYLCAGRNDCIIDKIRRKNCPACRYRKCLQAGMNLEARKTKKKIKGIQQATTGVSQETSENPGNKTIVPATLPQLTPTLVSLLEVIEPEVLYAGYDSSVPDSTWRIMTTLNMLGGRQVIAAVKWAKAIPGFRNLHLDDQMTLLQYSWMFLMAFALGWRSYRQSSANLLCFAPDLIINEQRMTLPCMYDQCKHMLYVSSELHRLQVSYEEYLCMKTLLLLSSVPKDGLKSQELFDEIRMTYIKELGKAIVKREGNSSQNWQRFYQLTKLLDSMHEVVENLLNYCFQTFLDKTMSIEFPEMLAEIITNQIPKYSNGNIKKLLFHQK
Method in brief: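 Measures GR pathway activation through a GRE-beta-lactamase reporter stably integrated in HeLa cells, with 18 h compound treatment at 37 C and fluorescence detection using a FRET substrate.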

[18] = biological target: Glucocorticoid receptor (Homo sapiens) (UniProt P04150); test: qHTS assay to identify small molecule antagonists of the glucocorticoid receptor (GR) signaling pathway (AID 720692; active = well fitted inhibition curve with a large enough effect in the signal ratio in the repeat runs, not every such curve was filed as active; the % refers to the signal ratio)
Method in brief: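 Tox21 10K library screened in concentration-response for blockade of dexamethasone (5 nM final)-induced GRE-bla reporter activity in HeLa cells; 18 h treatment, fluorescence read.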

[19] = qHTS assay for small molecule agonists of the p53 signaling pathway - cell viability (AID 651633; calls by dose curve;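 also: p53RE-bla HCT reporter cells with a stable beta-lactamase p53 reporter; nearly all actives have a fitted effect of over 30% in size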)
Method in brief: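 p53RE-bla cells, seeded at 4,000 per well and rested 5 h at 37 C/5% CO2, received compounds in DMSO for 16 h at 37 C. CellTiter-Glo was then added, and luminescence was read after 30 min at room temperature to gauge cytotoxicity.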

[20] = qHTS assay to test for compound auto fluorescence at 590 nm (red) in HEK293 cells (AID 720679)
Method in brief: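 Red autofluorescence, HEK293 cells: 2,000 cells/well; attach 4-5 hr 37C; add 23 nL cpd or DMSO; incubate o/n 37C 5% CO2; read Ex540/Em590; Rose Bengal sodium reference.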
Tags tell the direction and shape of the fitted curve or compound fluorescence and quenching.

| Structure (SMILES) | Potency [1] | Potency [2] | Potency [3] | Potency [4] | Potency [5] | outcome [6] | outcome [7] | Potency [8] | outcome [9] | Potency [10] | outcome [11] | outcome [12] | outcome [13] | Potency [14] | outcome [15] | outcome [16] | Potency [17] | Potency [18] | Potency [19] | outcome [20] |
| --- | --- | --- | --- | --- | --- | --- | --- | --- | --- | --- | --- | --- | --- | --- | --- | --- | --- | --- | --- | --- |
| C[C@@H]1O[C@@H](OC[C@H]2O[C@@H](Oc3c(-c4ccc(O)c(O)c4)oc4cc(O)cc(O)c4c3=O)[C@H](O)[C@@H](O)[C@@H]2O)[C@H](O)[C@H](O)[C@H]1O | inactive | inactive | inactive | inactive | inactive | inactive | inactive | inactive | inactive | inactive | inactive | inactive | inactive | inactive | inactive | inactive | inactive | inactive | – | – |
| CCCCCCCCC | inactive | inactive | inactive | inactive | – | inactive | inactive | inactive | inactive | inactive | inactive | inactive | inactive | inactive | inactive | inactive | inactive | inactive | inactive | inactive |
| OCC1CCCO1 (centres undefined) | inactive | inactive | inactive | inactive | – | inactive | inactive | inactive | inactive | inactive | inactive | inactive | inactive | inactive | inactive | inactive | inactive | inactive | inactive | inactive |
| c1ccc2[nH]cnc2c1 | inactive | inactive | inactive | inactive | – | inactive | inactive | inactive | inactive | inactive | inactive | inactive | inactive | inactive | inactive | – | – | – | – | inactive |
| Nc1nc2ncc(CNc3ccc(C(=O)N[C@@H](CCC(=O)O)C(=O)O)cc3)nc2c(=O)[nH]1 | inactive | inactive | inactive | inactive | inactive | – | inactive | 44.7 µM [fluorescent] (active) | inactive | 35.5 µM (active) | inactive | inactive | inactive | 35.5 µM [fluorescent] (active) | inactive | – | inactive | inactive | inactive | – |
| CCc1ccc(O)cc1 | inactive | inactive | inactive | inactive | 54.7 µM (active) | – | inactive | inactive | inactive | inactive | inactive | inactive | inactive | inactive | inactive | inactive | inactive | inactive | inactive | inactive |
| CC(C)(CO)COC(=O)C(C)(C)CO | inactive | inactive | inactive | inactive | inactive | – | inactive | inactive | inactive | inactive | inactive | inactive | inactive | inactive | inactive | – | inactive | inactive | – | – |
| C=CC(=O)OCCCCCCCC(C)C | inactive | inactive | inactive | inactive | – | – | inactive | inactive | inactive | inactive | inactive | inactive | inactive | inactive | inactive | – | – | – | inactive | – |
| CC(=O)Nc1ccc(C(=O)O)cc1 | inactive | inactive | inactive | inactive | inactive | – | inactive | inactive | inactive | inactive | inactive | inactive | inactive | inactive | inactive | – | inactive | inactive | – | inactive |
| O=C(c1ccc(O)cc1)c1ccc(O)cc1O | 27.6 µM (active) | inactive | inactive | 55 µM (active) | 19.5 µM (active) and 54.5 µM (active) | inactive | inactive | inactive | inactive | inactive | inactive | inactive | inactive | inactive | inactive | inactive | inactive | – | – | – |
| NC(=O)/N=N/C(N)=O | inactive | inactive | inactive | inactive | – | inactive | inactive | inactive | inactive | inactive | inactive | inactive | inactive | inactive | inactive | – | inactive | inactive | – | inactive |
| Oc1ccc2ccccc2c1 | inactive | – | inactive | inactive | 49.7 µM (active) and 30.6 µM (active) | inactive | inactive | inactive | inactive | inactive | inactive | inactive | inactive | inactive | inactive | – | inactive | inactive | – | inactive |
| C=C(C#N)C(=O)OCC | inactive | – | inactive | inactive | – | inactive | inactive | inactive | inactive | inactive | inactive | inactive | inactive | inactive | inactive | inactive | inactive | inactive | inactive | inactive |
| C=C(C)C(=O)OCC(CC)(COC(=O)C(=C)C)COC(=O)C(=C)C | inactive | – | inactive | inactive | inactive | inactive | inactive | inactive | inactive | inactive | inactive | inactive | inactive | inactive | inactive | – | inactive | inactive | inactive | – |
| O=C(c1cc(O)c(O)c(O)c1)c1ccc(O)c(O)c1O | 54.3 µM (active) | inactive | 54.3 µM (active) and 54.5 µM (active) | inactive | – | inactive | inactive | inactive | inactive | inactive | inactive | inactive | inactive | inactive | inactive | inactive | inactive | – | – | – |
| Cc1ccc(C)c(C)c1 | inactive | – | inactive | inactive | inactive | inactive | inactive | inactive | inactive | inactive | inactive | inactive | inactive | inactive | inactive | – | inactive | inactive | inactive | inactive |
